# In the supplement of paper PMC6555819:
# Key:
# Assay in all cases: PBM binding z-score (relative to random genomic background probes); higher = stronger binding; sequences stand for … in GC…GCGATTGACAGCGTAGAATGAAGG
# [1] = system: FXR:RXRa (NR concentration 270 nM, RXRa partner concentration 90 nM)
# Method in brief: (§1)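 Regression normalization was applied to scanned fluorescence from custom Agilent 4×180K protein-binding microarrays. Before scanning, arrays were incubated 1 h with ligand-free nuclear receptor dimers, and binding was detected with antibodies against each partner (one per run). Binding z-scores use the random background probes as reference.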
# [2] = system: LXRa:RXRa (NR concentration 270 nM, RXRa partner concentration 90 nM)
# Method in brief: as §1
# [3] = system: LXRa homodimer (NR concentration 270 nM)
# Method in brief: as §1
# [4] = system: LXRb:RXRa (NR concentration 270 nM, RXRa partner concentration 90 nM)
# Method in brief: as §1
# [5] = system: LXRb homodimer (NR concentration 270 nM)
# Method in brief: as §1
# [6] = system: PPARa:RXRa (NR concentration 270 nM, RXRa partner concentration 90 nM)
# Method in brief: as §1
# [7] = system: PPARg:RXRa (NR concentration 180 nM, RXRa partner concentration 90 nM)
# Method in brief: as §1
# [8] = system: PPARg:RXRa 270nM:90nM, anti-RXR (NR concentration 270 nM, RXRa partner concentration 90 nM)
# Method in brief: as §1
# [9] = system: PPARg:RXRa 30nM:10nM, anti-RXR (NR concentration 30 nM, RXRa partner concentration 10 nM)
# Method in brief: as §1
# [10] = system: PPARg:RXRa 90nM:30nM, anti-RXR (NR concentration 90 nM, RXRa partner concentration 30 nM)
# Method in brief: as §1
# [11] = system: PPARg:RXRa DBDmut IVT, anti-RXR (DBD mutation: RXRa K156A/R161A, NR concentration 270 nM, RXRa partner concentration 90 nM)
# Method in brief: as §1
# [12] = system: PPARg:RXRa IVT, anti-PPARg (NR concentration 270 nM, RXRa partner concentration 90 nM)
# Method in brief: as §1
# [13] = system: PPARg DBDmut:RXRa IVT, anti-PPARg (DBD mutation: PPARg1 K132A/R137A, NR concentration 270 nM, RXRa partner concentration 90 nM)
# Method in brief: as §1
# [14] = system: PPARg DBDmut IVT, anti-PPARg (DBD mutation: PPARg1 K132A/R137A, NR concentration 270 nM)
# Method in brief: as §1
# [15] = system: PPARg homodimer (NR concentration 180 nM)
# Method in brief: as §1
# [16] = system: PXR:RXRa (NR concentration 270 nM, RXRa partner concentration 90 nM)
# Method in brief: as §1
# [17] = system: PXR homodimer (NR concentration 270 nM)
# Method in brief: as §1
# [18] = system: RARa:RXR (NR concentration 270 nM, RXRa partner concentration 90 nM)
# Method in brief: as §1
# [19] = system: RARa homodimer (NR concentration 270 nM)
# Method in brief: as §1
# [20] = system: RARb:RXRa (NR concentration 270 nM, RXRa partner concentration 90 nM)
# Method in brief: as §1
Sequence,PBM binding z-score [1],PBM binding z-score [2],PBM binding z-score [3],PBM binding z-score [4],PBM binding z-score [5],PBM binding z-score [6],PBM binding z-score [7],PBM binding z-score [8],PBM binding z-score [9],PBM binding z-score [10],PBM binding z-score [11],PBM binding z-score [12],PBM binding z-score [13],PBM binding z-score [14],PBM binding z-score [15],PBM binding z-score [16],PBM binding z-score [17],PBM binding z-score [18],PBM binding z-score [19],PBM binding z-score [20]
TCATATAGGTAAAAGGTGAGAGTCGGTGTGGTAA,1.07,1.56,-0.0844,1.55,0.0234,4.75,8.85,8.5,7.77,10,5.3,4.91,2.38,1.33,1.91,1.43,0.171,2.43,1.17,1.77
TCGAGCAGGCCAGAGGGTCACTCAAGAGGTACGG,0.628,0.741,-0.581,1.11,-1.33,2.24,1.04,1.6,0.223,1.31,-0.0196,0.342,-0.384,-1.69,0.386,1.76,-0.594,2.13,-0.84,2.19
CGTCCAAGGTCAAGGTCAGTTAAAGAGACTCGAA,7.98,6.08,1.79,4.95,1.26,6.11,6.45,6.18,2.97,5.03,3.64,4.64,0.996,0.327,3.84,5.2,1.12,5.74,1.83,5.81
CCGAGTAGGTTATTGGGCATTCAGGCAACGGTGA,0.0641,0.327,0.00288,-0.0396,-0.644,0.768,1.19,2.31,0.262,1.6,3.85,2.72,-1.32,-0.589,0.636,-0.415,-0.545,-0.107,-0.0218,0.472
CCTACTGGGCCAAAGGTCACTGATTCCAATGCTC,4.23,4.62,2.37,4.72,0.63,6.39,12.2,10.6,10.2,11.6,5.75,7.12,0.0303,-0.418,3.54,5.27,1.1,6.62,1.82,4.56
CCGACTGGGGCAAGGATACCATAACGCACAGCCA,-0.419,-0.243,-0.0407,-0.588,-1.01,0.158,1.6,1.16,-0.149,0.515,2.53,2.44,-1.12,-0.391,0.238,-0.678,-0.593,-0.387,0.23,0.558
TCATATAAGTAAAAGGTGAAAGTCGGTGTGGTAA,1.04,1.71,0.168,1.8,0.141,3.59,3.78,5.58,5.48,6.35,3.39,2.38,0.923,0.618,1.82,1.24,0.368,2.22,1.48,1.83
